# PubChem BioAssay (NCI)
# The panel holds about 83,000 compounds, 20% with a hit somewhere; the sample as a whole holds those more often.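 48-hour exposure, single concentration, 96-well plates; percent growth endpoint where 0 means no net growth. Active: below 10.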 A number with no mark means an inactive call. Calls of active or inactive are those of the source.
# How the values were obtained:
# Assay in all cases: NCI-60 one-dose screen, 48 h (100 = growth as untreated, 0 = no growth, -100 = all killed)
# Details in all cases: 10 µM unless noted
# [1] = system: DU-145 prostate
# [2] = system: K-562 leukemia
# [3] = system: MALME-3M melanoma
# [4] = system: MDA-MB-231 breast
# [5] = system: RXF 393 renal
# [6] = system: SF-268 CNS
# [7] = system: SF-295 CNS
# [8] = system: SF-539 CNS
# [9] = system: UACC-257 melanoma
# [10] = system: M14 melanoma
# [11] = system: HCT-15 colon
# [12] = system: HT29 colon
# [13] = system: SNB-75 CNS
# [14] = system: SNB-19 CNS
# [15] = system: U251 CNS
# [16] = system: PC-3 prostate
# [17] = system: SK-MEL-5 melanoma
# [18] = system: UACC-62 melanoma
# [19] = system: LOX IMVI melanoma
# [20] = system: SK-MEL-28 melanoma
Compound,growth [1] [%],growth [2],growth [3],growth [4],growth [5],growth [6] [%],growth [7],growth [8],growth [9],growth [10],growth [11],growth [12],growth [13] [%],growth [14],growth [15],growth [16],growth [17],growth [18],growth [19],growth [20] [%]
CCN(CC)c1ccc(CNc2cc(C)nc3ccccc23)cc1,77.8,31%,69.8%,66.6%,68.8%,87.7,50.9%,74.7%,62.5%,64.8%,69.6%,43.3%,75.2,73.8%,63.9%,64%,9.25% (active),68.5%,65%,78.4
O=C(Nc1ccccc1O)c1ccc(CNC(=O)c2ccsc2Nc2ccnc(C(F)(F)F)c2)cc1,30.6,9.19% (active),9.89% (active),39.1%,0.801% (active),40.2,2.43% (active),42.4%,6.92% (active),45.2%,28%,28.7%,47.8,52.3%,1.39% (active),14.5%,-8.81% (active),9.79% (active),34.5%,51.3
CC(=O)c1ccc(Nc2nccc(-c3ccc4ccccc4c3)n2)cc1,105,59.6%,101%,102%,85.1%,93.6,100%,100%,104%,97.6%,85.7%,91.4%,91.8,94.9%,95.5%,91.5%,97.6%,88%,99%,107
Oc1c(CN2CCCC2)cc(CSCc2ccccc2)c2cccnc12,22.6,11%,-2.43% (active),26.4%,31.3%,11.9,5.5% (active),-26.2% (active),-16.7% (active),-3.2% (active),-39.3% (active),91%,24.6,23.9%,-1.52% (active),20.8%,-26.3% (active),-19.5% (active),2.24% (active),23.8
COC(=O)c1c2c(c(C)[n+]([O-])c1C)C(=O)C(NCc1ccc(OC)cc1)=CC2=O,43.9,11.4%,-92.8% (active),5.7% (active),47.3%,22.5,66.6%,10.4%,-47.5% (active),13.3%,9.67% (active),9.48% (active),127,5.27% (active),-13.9% (active),4.67% (active),-53.1% (active),-27.9% (active),19%,61.9
NNCCc1ccc(NC(=O)CCCc2ccc(C(=O)Nc3ccccc3N)cc2)cc1,90.7,43.5%,56.9%,67.5%,75.2%,72.3,69%,60.8%,41.4%,72%,96.8%,51.1%,68.2,85.5%,54.1%,55.1%,57.1%,49.2%,63.7%,75.6
CNC1=CC(=O)c2c(C(=O)OC)c(C)[n+]([O-])c(C)c2C1=O,68.7,71%,-46.2% (active),63.8%,74.4%,89.2,86.4%,83.8%,49.3%,24%,49.1%,16.5%,147,81.5%,64%,61.9%,-47.9% (active),27.3%,34.4%,96.3
